Data: PubChem BioAssay (NCI)
Several values for one entry are separate records, joined by “and”; a condition that tells them apart may be missing. Identical values can stand only once. This is part of a sample that, as a whole, favours compounds with a hit. Of some 79,000 tested, about 15% had one in any assay. Some compounds were tested as several samples or in several runs, with calls that do not always agree. Activity calls are given as the source filed them. Rule as the data show it: active = growth inhibition above about 70%; inactive = the rest.

Key:
[1] = NCI Yeast Anticancer Drug Screen. Data for the wt1 strain (AID 149);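 also: 0% = growth of vehicle-treated wt1 cultures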; settings: S. cerevisiae wt1 strain (SPY 50644) growth inhibition, stronger effect = higher value
Procedure, shortened: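 The wt1 strain was treated with compounds, and growth was compared with vehicle-treated cultures to give inhibition.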

[2] = NCI Yeast Anticancer Drug Screen. Data for the rad50EPP+ strain (AID 151);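 also: 0% = growth of vehicle-treated control cultures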; settings: S. cerevisiae rad50 mutant strain, stronger effect = higher value
Procedure, shortened: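 One strain with a rad50 alteration (rad50EPP+) was compound-treated, its growth then compared to that of vehicle controls.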

[3] = NCI Yeast Anticancer Drug Screen. Data for the mgt1 strain (AID 153); settings: S. cerevisiae mgt1 mutant growth inhibition, stronger effect = higher value
Procedure, shortened: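 After exposure of the mgt1 yeast mutant to compound, growth was measured and reported as inhibition compared with vehicle controls.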

[4] = NCI Yeast Anticancer Drug Screen. Data for the rad50 strain (AID 155);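 also: 0% = growth of vehicle-only cultures of the same strain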; settings: S. cerevisiae rad50 strain growth inhibition, stronger effect = higher value
Procedure, shortened: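 Cells are treated with compound, grown, and their growth is then scored against vehicle-only cultures of the same repair-deficient yeast strain.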

[5] = NCI Yeast Anticancer Drug Screen. Data for the mec2-1 strain (AID 157); settings: S. cerevisiae mec2-1 strain, stronger effect = higher value
Procedure, shortened: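 Test agents were screened against the mec2-1 yeast strain, with defined DNA repair or cell cycle alteration. Growth was scored as inhibition against vehicle-only controls.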

[6] = NCI Yeast Anticancer Drug Screen. Data for the rad14 strain (AID 159);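 also: 0% = growth of vehicle-treated control cultures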; settings: S. cerevisiae rad14 strain growth inhibition, stronger effect = higher value
Procedure, shortened: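 Readout: yeast growth inhibition, referenced to vehicle-only cultures. Strain bears a defined alteration in DNA damage repair.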

[7] = NCI Yeast Anticancer Drug Screen. Data for the sgs1 mgt1 strain (AID 161);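 also: 0% = growth of cultures given vehicle only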; settings: S. cerevisiae sgs1 mgt1 strain, stronger effect = higher value
Procedure, shortened: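 Read-out: growth inhibition vs vehicle controls. Cells: mutant yeast strain deficient in DNA damage repair.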

[8] = NCI Yeast Anticancer Drug Screen. Data for the CLN2oe strain (AID 163);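 also: 0% = growth of vehicle-only control cultures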; settings: S. cerevisiae CLN2oe strain, stronger effect = higher value
Procedure, shortened: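 Here, growth inhibition in a cell-cycle-altered yeast strain after compound exposure was quantified against vehicle control growth.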

[9] = NCI Yeast Anticancer Drug Screen. Data for the cln2 rad14 strain (AID 165);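 also: 0% = growth equal to vehicle treated cultures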; settings: S. cerevisiae cln2 rad14 strain, stronger effect = higher value
Procedure, shortened: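 Growth of compound-exposed yeast (cln2 rad14 genotype) measured and expressed as inhibition relative to vehicle.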

[10] = NCI Yeast Anticancer Drug Screen. Data for the bub3 strain (AID 167); settings: S. cerevisiae bub3 mutant strain, stronger effect = higher value
Procedure, shortened: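 Part of a panel of yeast mutants defective in DNA damage repair or cell cycle regulation. Each strain is grown with compound, and inhibition is calculated relative to solvent-treated cultures.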

[11] = NCI Yeast Anticancer Drug Screen. Data for the wt2 strain (AID 169);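 also: 0% = growth of vehicle-treated yeast cultures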; settings: S. cerevisiae wt2 strain growth inhibition, stronger effect = higher value
Procedure, shortened: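 Genetically defined yeast strains from a DNA-repair/cell-cycle panel were used. Compound-exposed yeast growth was measured, and the inhibition was calculated relative to vehicle treatment.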

[12] = NCI Yeast Anticancer Drug Screen. Data for the mlh1 strain (AID 171);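 also: 0% = growth of vehicle-treated control cultures of the same strain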; settings: S. cerevisiae mlh1 strain growth inhibition, stronger effect = higher value
Procedure, shortened: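 Here the genetically defined yeast mutant is grown with each compound, and the extent to which its growth falls below that of vehicle-exposed cells is reported.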

[13] = NCI Yeast Anticancer Drug Screen. Data for the sgs1 strain (AID 173);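 also: 0% = growth of vehicle-only control cultures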; settings: S. cerevisiae sgs1 mutant, stronger effect = higher value
Procedure, shortened: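 Relative growth inhibition, referenced to vehicle, was determined in a yeast strain with a defined alteration affecting DNA damage repair or cell cycle control after compound exposure.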

[14] = NCI Yeast Anticancer Drug Screen. Data for the mlh1 rad18 strain (AID 175); settings: S. cerevisiae mlh1 rad18 strain growth inhibition, stronger effect = higher value
Procedure, shortened: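 In this whole-cell yeast screen, a strain with altered DNA damage repair is challenged with compound, and its growth is measured against matched vehicle-treated controls.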

[15] = NCI Yeast Anticancer Drug Screen. Data for the rad18 strain (AID 177); settings: S. cerevisiae rad18 mutant growth inhibition, stronger effect = higher value
Procedure, shortened: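 Screen uses a yeast strain with a defined lesion in DNA damage repair; compound effect is read as loss of growth compared to untreated vehicle cultures.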

[16] = at 5.0 µM (retest, dose inferred, filed as 0.5)
[17] = at 50.0 µM (retest, dose inferred, filed as 5.0)

Q: For Cc1cnc(/C=N\NC(N)=S)c2cccc(N)c12, which growth inhibition ([1]; at 1.2 µM) is on record?
A: -63% (inactive)

Q: What about the growth inhibition ([1]; at 3.7 µM) of the same compound?
A: -49% (inactive)

Q: What about the growth inhibition ([1]; at 11.0 µM) of the same compound?
A: -36% (inactive)

Q: And the growth inhibition ([1]; at 33.0 µM)?
A: 58% (inactive)

Q: And the growth inhibition ([1]; at 100.0 µM)?
A: 90% (active)

Q: What about the growth inhibition ([2]; at 1.2 µM) of the same compound?
A: -68% (inactive)

Q: What about the growth inhibition ([2]; at 3.7 µM) of the same compound?
A: -57% (inactive)

Q: And the growth inhibition ([2]; at 11.0 µM)?
A: -45% (inactive)

Q: And the growth inhibition ([2]; at 33.0 µM)?
A: -38% (inactive)

Q: And the growth inhibition ([2]; at 100.0 µM)?
A: -4% (inactive)

Q: What about the growth inhibition ([3]; at 1.2 µM) of the same compound?
A: -78% (inactive)

Q: And the growth inhibition ([3]; at 3.7 µM)?
A: -69% (inactive)

Q: And the growth inhibition ([3]; at 11.0 µM)?
A: -12% (inactive)

Q: And the growth inhibition ([3]; at 33.0 µM)?
A: 43% (inactive)

Q: And the growth inhibition ([3]; at 100.0 µM)?
A: 84% (active)

Q: And the growth inhibition ([4]; at 1.2 µM)?
A: -81% (inactive)

Q: What about the growth inhibition ([4]; at 3.7 µM) of the same compound?
A: -43% (inactive)

Q: What about the growth inhibition [4, 16] of the same compound?
A: 13% (inactive) and 15% (inactive)

Q: What about the growth inhibition ([4]; at 11.0 µM) of the same compound?
A: -69% (inactive)

Q: And the growth inhibition ([4]; at 33.0 µM)?
A: 28% (inactive)

Q: What about the growth inhibition [4, 17] of the same compound?
A: 80% (active) and 71% (active)

Q: And the growth inhibition ([4]; at 50.0 µM)?
A: 62.3% (inactive) and 60% (inactive)

Q: What about the growth inhibition ([4]; at 100.0 µM) of the same compound?
A: 83% (active)

Q: And the growth inhibition ([5]; at 1.2 µM)?
A: -19% (inactive)

Q: And the growth inhibition ([5]; at 3.7 µM)?
A: -48% (inactive)

Q: And the growth inhibition [5, 16]?
A: 7% (inactive) and 21% (inactive)

Q: And the growth inhibition ([5]; at 11.0 µM)?
A: 13% (inactive)

Q: What about the growth inhibition ([5]; at 33.0 µM) of the same compound?
A: 82% (active)

Q: And the growth inhibition [5, 17]?
A: 87% (active) and 86% (active)

Q: What about the growth inhibition ([5]; at 50.0 µM) of the same compound?
A: 74% (active) and 60% (inactive)

Q: And the growth inhibition ([5]; at 100.0 µM)?
A: 94% (active)

Q: What about the growth inhibition ([6]; at 1.2 µM) of the same compound?
A: -92% (inactive)

Q: And the growth inhibition ([6]; at 3.7 µM)?
A: -75% (inactive)

Q: And the growth inhibition ([6]; at 11.0 µM)?
A: -35% (inactive)

Q: What about the growth inhibition ([6]; at 33.0 µM) of the same compound?
A: 45% (inactive)

Q: And the growth inhibition ([6]; at 100.0 µM)?
A: 91% (active)

Q: What about the growth inhibition [7, 16] of the same compound?
A: 16% (inactive) and 8% (inactive)

Q: What about the growth inhibition [7, 17] of the same compound?
A: 83% (active) and 30% (inactive)

Q: What about the growth inhibition ([7]; at 50.0 µM) of the same compound?
A: 61.1% (inactive) and 63% (inactive)

Q: What about the growth inhibition ([8]; at 1.2 µM) of the same compound?
A: -16% (inactive)

Q: And the growth inhibition ([8]; at 3.7 µM)?
A: -39% (inactive)

Q: What about the growth inhibition ([8]; at 11.0 µM) of the same compound?
A: -29% (inactive)

Q: And the growth inhibition ([8]; at 33.0 µM)?
A: 30% (inactive)

Q: And the growth inhibition ([8]; at 100.0 µM)?
A: 63% (inactive)

Q: What about the growth inhibition [9, 16] of the same compound?
A: -8% (inactive) and 9% (inactive)

Q: And the growth inhibition [9, 17]?
A: 66% (inactive) and -55% (inactive)

Q: What about the growth inhibition ([9]; at 50.0 µM) of the same compound?
A: 42.1% (inactive) and 70% (active)

Q: What about the growth inhibition ([10]; at 1.2 µM) of the same compound?
A: -69% (inactive)

Q: What about the growth inhibition ([10]; at 3.7 µM) of the same compound?
A: -60% (inactive)

Q: What about the growth inhibition [10, 16] of the same compound?
A: 15% (inactive) and 9% (inactive)

Q: And the growth inhibition ([10]; at 11.0 µM)?
A: -50% (inactive)

Q: What about the growth inhibition ([10]; at 33.0 µM) of the same compound?
A: 25% (inactive)

Q: And the growth inhibition [10, 17]?
A: 87% (active) and -11% (inactive)

Q: What about the growth inhibition ([10]; at 50.0 µM) of the same compound?
A: 48.4% (inactive) and 75.1% (active)

Q: What about the growth inhibition ([10]; at 100.0 µM) of the same compound?
A: 80% (active)

Q: And the growth inhibition ([11]; at 1.2 µM)?
A: -73% (inactive)

Q: And the growth inhibition ([11]; at 3.7 µM)?
A: -48% (inactive)

Q: What about the growth inhibition ([11]; at 11.0 µM) of the same compound?
A: 5% (inactive)

Q: What about the growth inhibition ([11]; at 33.0 µM) of the same compound?
A: 56% (inactive)

Q: What about the growth inhibition ([11]; at 100.0 µM) of the same compound?
A: 91% (active)

Q: What about the growth inhibition ([12]; at 1.2 µM) of the same compound?
A: -75% (inactive)

Q: And the growth inhibition ([12]; at 3.7 µM)?
A: -79% (inactive)

Q: What about the growth inhibition ([12]; at 11.0 µM) of the same compound?
A: -43% (inactive)

Q: What about the growth inhibition ([12]; at 33.0 µM) of the same compound?
A: 27% (inactive)

Q: And the growth inhibition ([12]; at 100.0 µM)?
A: 87% (active)

Q: And the growth inhibition ([13]; at 1.2 µM)?
A: -39% (inactive)

Q: What about the growth inhibition ([13]; at 3.7 µM) of the same compound?
A: -42% (inactive)

Q: What about the growth inhibition ([13]; at 11.0 µM) of the same compound?
A: -13% (inactive)

Q: And the growth inhibition ([13]; at 33.0 µM)?
A: 49% (inactive)

Q: And the growth inhibition ([13]; at 100.0 µM)?
A: 94% (active)

Q: And the growth inhibition [14, 16]?
A: 17% (inactive) and 23% (inactive)

Q: What about the growth inhibition [14, 17] of the same compound?
A: 85% (active) and 82% (active)

Q: And the growth inhibition ([14]; at 50.0 µM)?
A: 75.2% (active) and 89% (active)

Q: What about the growth inhibition ([15]; at 1.2 µM) of the same compound?
A: -144% (inactive)

Q: And the growth inhibition ([15]; at 3.7 µM)?
A: -115% (inactive)

Q: And the growth inhibition ([15]; at 11.0 µM)?
A: -88% (inactive)

Q: And the growth inhibition ([15]; at 33.0 µM)?
A: 25% (inactive)

Q: And the growth inhibition ([15]; at 100.0 µM)?
A: 85% (active)
